Measured values reported in the supplement of paper PMC11732987, “Enantioselective OTUD7B fragment discovery through chemoproteomics screening and high-throughput optimisation” (Communications Chemistry, 2025).

Experiments:
Test in all cases: log2 ratio of Biotin-Ahx-Ub-VS probe labelling (fragment/DMSO); higher = less target engagement (more negative = stronger competition), active = hit call of the paper (q ≤ 0.05, log2 ratio ≤ -1)
Conditions in all cases: compound concentration: 200 uM; treatment time: 3 h
[1] = target: USP9X (UniProt Q93008)
How it was run: (§1)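 HEK293T lysate, 495 µg per sample in Tris/CHAPS/IGEPAL buffer with protease inhibitors, was treated in triplicate with fragment at 200 µM or vehicle for 3 h and then with Biotin-Ahx-Ub-VS at 0.5 µM final for 1 h. Labelled DUBs were NeutrAvidin-enriched, digested with LysC and trypsin, and run by diaPASEF LC-MS/MS. Spectronaut label-free quantities were global-median-normalised, and values are average log2 fragment/vehicle ratios by unpaired t-test on proteins with ≥2 unique peptides.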

[2] = target: UniProt O00487
How it was run: as §1

[3] = target: UniProt O00507
How it was run: as §1

[4] = target: UniProt P51784
How it was run: as §1

[5] = target: T1, UniProt Q5T2D3
T1 sequence (whole entry): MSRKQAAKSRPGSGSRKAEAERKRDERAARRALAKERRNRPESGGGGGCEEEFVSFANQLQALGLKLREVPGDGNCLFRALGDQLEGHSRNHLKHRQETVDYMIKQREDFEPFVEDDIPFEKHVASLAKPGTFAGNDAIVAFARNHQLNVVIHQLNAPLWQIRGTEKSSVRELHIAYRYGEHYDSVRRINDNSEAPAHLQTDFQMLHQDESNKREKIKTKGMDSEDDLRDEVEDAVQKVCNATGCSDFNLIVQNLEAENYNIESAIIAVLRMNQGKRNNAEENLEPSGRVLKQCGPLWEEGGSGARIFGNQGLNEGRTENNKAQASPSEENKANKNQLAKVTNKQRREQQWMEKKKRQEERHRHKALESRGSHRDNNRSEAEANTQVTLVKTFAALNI
How it was run: as §1

[6] = target: T2, UniProt Q8TE49
T2 sequence (whole entry): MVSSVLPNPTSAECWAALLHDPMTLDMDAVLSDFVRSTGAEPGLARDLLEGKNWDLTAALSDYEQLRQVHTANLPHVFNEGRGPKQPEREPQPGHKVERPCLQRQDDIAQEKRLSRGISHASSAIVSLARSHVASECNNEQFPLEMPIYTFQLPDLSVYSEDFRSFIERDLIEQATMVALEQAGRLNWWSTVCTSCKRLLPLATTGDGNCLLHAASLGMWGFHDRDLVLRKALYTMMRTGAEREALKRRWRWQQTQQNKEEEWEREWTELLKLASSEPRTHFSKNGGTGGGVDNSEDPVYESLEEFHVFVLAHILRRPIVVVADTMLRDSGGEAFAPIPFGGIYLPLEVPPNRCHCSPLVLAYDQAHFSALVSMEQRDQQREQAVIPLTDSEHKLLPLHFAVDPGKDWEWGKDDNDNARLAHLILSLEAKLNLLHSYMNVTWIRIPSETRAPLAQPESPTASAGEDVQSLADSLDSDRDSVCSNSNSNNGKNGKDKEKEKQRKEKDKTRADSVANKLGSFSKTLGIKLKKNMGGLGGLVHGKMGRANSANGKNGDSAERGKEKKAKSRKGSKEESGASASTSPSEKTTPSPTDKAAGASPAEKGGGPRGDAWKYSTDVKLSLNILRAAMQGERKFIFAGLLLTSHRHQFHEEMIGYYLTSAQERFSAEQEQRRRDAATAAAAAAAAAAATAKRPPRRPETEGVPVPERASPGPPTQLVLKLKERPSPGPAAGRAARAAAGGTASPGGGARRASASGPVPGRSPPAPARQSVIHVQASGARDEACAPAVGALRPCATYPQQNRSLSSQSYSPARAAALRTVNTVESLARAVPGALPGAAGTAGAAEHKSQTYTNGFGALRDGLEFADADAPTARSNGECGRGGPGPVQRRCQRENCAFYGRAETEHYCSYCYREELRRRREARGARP
How it was run: as §1

[7] = target: T3, UniProt Q9P2H5
T3 sequence (whole entry): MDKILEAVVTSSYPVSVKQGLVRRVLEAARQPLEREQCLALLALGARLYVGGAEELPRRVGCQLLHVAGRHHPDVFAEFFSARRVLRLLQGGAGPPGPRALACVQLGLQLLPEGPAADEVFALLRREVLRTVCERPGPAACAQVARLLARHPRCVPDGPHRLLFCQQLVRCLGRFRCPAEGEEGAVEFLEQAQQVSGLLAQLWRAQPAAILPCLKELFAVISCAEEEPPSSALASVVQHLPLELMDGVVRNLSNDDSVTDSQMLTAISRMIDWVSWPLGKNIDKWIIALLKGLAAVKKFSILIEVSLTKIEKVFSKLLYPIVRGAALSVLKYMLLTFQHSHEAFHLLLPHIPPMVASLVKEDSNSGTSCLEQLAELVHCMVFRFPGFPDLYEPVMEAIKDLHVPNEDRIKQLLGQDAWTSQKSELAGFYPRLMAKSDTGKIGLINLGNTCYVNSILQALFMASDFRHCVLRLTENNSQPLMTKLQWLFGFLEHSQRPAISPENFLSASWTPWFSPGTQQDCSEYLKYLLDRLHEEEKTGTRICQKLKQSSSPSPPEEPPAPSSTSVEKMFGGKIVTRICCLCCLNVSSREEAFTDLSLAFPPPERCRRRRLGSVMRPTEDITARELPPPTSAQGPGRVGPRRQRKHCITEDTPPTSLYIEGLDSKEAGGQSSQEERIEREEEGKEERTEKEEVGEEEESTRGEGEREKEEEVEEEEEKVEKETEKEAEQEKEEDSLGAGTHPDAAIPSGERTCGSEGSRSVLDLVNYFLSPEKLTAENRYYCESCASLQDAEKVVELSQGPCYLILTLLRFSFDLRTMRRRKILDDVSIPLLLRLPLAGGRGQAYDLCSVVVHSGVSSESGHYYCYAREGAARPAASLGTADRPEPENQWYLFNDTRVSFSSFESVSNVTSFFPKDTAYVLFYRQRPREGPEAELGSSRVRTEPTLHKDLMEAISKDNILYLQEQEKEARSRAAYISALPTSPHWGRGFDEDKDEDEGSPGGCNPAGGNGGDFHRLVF
How it was run: as §1

[8] = target: T4, UniProt Q9UGI0
T4 sequence (whole entry): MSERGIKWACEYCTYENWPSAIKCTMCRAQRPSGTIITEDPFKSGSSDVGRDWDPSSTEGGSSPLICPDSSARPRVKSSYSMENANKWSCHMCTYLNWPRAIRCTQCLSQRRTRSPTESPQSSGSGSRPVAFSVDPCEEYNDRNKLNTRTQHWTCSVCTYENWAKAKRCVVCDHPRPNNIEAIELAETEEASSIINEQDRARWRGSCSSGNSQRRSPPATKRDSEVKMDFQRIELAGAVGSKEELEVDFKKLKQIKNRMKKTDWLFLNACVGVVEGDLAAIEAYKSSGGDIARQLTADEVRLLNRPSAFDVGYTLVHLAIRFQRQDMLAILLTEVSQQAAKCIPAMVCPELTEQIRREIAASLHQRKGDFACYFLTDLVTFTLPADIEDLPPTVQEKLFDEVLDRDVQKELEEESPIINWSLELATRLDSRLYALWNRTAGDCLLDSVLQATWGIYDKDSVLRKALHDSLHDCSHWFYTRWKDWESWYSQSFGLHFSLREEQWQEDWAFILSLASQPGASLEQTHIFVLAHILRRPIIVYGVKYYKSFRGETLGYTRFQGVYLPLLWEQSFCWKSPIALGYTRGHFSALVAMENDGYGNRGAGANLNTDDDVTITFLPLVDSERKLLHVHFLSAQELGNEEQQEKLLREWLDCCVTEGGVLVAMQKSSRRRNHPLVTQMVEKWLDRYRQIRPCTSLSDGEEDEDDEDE
How it was run: as §1

[9] = target: T5, YOD1 (UniProt Q5VVQ6)
T5 sequence (whole entry): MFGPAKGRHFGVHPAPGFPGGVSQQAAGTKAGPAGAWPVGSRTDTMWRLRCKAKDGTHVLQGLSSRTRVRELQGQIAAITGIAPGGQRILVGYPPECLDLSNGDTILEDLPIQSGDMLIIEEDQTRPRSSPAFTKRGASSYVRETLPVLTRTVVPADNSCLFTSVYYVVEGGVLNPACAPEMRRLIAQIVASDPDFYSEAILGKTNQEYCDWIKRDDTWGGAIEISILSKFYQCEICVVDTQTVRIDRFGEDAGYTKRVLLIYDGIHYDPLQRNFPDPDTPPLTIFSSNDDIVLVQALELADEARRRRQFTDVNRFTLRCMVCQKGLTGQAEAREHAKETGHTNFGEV
How it was run: as §1

Measured: log2 ratio of Biotin-Ahx-Ub-VS probe labelling

Chain of USP9X (Q93008 whole entry, the tested form may be a part): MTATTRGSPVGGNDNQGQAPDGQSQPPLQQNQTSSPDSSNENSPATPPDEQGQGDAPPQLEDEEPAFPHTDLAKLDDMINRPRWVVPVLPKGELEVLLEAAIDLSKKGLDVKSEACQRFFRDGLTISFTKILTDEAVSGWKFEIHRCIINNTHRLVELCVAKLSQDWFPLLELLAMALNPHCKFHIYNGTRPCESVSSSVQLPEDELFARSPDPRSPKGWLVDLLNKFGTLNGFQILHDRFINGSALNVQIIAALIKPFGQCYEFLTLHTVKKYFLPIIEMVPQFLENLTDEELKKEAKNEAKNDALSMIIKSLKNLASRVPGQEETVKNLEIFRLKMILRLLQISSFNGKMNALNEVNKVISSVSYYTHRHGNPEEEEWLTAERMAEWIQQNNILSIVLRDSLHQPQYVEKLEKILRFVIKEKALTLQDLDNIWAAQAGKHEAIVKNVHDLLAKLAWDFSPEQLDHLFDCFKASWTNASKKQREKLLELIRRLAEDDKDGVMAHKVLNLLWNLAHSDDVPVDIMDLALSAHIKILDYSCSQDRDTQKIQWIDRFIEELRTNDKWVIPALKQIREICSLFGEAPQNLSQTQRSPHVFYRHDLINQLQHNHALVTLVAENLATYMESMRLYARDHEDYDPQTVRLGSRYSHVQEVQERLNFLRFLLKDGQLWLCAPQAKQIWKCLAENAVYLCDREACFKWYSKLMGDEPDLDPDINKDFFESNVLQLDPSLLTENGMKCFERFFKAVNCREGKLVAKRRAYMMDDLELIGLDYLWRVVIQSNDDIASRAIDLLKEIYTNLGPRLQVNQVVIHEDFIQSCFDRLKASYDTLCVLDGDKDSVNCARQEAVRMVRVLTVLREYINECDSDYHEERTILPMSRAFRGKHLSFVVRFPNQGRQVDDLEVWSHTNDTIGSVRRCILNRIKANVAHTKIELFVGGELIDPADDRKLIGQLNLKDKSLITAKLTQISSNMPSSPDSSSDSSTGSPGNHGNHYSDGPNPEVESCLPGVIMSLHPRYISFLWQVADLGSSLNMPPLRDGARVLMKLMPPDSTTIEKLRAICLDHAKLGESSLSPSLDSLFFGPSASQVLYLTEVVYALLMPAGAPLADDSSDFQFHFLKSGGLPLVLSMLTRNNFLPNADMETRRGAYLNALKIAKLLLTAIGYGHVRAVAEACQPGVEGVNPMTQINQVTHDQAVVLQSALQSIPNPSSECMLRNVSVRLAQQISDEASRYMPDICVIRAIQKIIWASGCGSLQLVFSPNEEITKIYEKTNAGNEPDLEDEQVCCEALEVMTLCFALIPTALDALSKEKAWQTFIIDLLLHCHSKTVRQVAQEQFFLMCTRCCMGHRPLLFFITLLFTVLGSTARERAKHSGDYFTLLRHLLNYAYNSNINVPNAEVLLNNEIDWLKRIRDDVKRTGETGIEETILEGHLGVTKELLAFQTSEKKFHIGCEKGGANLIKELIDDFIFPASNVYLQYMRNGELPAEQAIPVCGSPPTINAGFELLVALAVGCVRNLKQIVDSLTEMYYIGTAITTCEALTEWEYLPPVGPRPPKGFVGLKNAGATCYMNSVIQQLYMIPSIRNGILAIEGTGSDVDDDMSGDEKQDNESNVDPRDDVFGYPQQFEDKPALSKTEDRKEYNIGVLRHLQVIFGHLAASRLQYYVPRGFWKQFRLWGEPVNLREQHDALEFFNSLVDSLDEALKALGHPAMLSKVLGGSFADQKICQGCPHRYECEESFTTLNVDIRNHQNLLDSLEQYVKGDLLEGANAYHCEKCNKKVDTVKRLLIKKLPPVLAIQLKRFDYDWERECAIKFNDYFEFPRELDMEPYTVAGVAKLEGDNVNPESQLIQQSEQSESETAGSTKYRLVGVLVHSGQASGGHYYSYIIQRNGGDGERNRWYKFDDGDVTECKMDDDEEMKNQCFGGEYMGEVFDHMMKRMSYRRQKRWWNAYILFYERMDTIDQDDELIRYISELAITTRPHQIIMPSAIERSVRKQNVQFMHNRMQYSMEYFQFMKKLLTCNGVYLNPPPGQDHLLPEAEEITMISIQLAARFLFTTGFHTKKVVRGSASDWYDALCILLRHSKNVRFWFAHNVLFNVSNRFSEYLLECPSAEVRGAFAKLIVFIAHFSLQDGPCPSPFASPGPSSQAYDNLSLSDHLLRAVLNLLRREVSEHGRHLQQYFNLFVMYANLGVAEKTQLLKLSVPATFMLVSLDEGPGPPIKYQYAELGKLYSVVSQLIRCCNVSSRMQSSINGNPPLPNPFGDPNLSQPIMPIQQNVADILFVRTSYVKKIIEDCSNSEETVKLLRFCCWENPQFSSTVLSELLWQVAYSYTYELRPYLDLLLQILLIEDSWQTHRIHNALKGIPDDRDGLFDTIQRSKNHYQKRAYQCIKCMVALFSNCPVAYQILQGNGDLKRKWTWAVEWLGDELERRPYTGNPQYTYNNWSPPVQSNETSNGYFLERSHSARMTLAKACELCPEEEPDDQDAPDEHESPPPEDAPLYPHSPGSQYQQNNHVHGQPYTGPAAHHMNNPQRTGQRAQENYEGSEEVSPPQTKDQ
Chain of UniProt O00507 (O00507 whole entry): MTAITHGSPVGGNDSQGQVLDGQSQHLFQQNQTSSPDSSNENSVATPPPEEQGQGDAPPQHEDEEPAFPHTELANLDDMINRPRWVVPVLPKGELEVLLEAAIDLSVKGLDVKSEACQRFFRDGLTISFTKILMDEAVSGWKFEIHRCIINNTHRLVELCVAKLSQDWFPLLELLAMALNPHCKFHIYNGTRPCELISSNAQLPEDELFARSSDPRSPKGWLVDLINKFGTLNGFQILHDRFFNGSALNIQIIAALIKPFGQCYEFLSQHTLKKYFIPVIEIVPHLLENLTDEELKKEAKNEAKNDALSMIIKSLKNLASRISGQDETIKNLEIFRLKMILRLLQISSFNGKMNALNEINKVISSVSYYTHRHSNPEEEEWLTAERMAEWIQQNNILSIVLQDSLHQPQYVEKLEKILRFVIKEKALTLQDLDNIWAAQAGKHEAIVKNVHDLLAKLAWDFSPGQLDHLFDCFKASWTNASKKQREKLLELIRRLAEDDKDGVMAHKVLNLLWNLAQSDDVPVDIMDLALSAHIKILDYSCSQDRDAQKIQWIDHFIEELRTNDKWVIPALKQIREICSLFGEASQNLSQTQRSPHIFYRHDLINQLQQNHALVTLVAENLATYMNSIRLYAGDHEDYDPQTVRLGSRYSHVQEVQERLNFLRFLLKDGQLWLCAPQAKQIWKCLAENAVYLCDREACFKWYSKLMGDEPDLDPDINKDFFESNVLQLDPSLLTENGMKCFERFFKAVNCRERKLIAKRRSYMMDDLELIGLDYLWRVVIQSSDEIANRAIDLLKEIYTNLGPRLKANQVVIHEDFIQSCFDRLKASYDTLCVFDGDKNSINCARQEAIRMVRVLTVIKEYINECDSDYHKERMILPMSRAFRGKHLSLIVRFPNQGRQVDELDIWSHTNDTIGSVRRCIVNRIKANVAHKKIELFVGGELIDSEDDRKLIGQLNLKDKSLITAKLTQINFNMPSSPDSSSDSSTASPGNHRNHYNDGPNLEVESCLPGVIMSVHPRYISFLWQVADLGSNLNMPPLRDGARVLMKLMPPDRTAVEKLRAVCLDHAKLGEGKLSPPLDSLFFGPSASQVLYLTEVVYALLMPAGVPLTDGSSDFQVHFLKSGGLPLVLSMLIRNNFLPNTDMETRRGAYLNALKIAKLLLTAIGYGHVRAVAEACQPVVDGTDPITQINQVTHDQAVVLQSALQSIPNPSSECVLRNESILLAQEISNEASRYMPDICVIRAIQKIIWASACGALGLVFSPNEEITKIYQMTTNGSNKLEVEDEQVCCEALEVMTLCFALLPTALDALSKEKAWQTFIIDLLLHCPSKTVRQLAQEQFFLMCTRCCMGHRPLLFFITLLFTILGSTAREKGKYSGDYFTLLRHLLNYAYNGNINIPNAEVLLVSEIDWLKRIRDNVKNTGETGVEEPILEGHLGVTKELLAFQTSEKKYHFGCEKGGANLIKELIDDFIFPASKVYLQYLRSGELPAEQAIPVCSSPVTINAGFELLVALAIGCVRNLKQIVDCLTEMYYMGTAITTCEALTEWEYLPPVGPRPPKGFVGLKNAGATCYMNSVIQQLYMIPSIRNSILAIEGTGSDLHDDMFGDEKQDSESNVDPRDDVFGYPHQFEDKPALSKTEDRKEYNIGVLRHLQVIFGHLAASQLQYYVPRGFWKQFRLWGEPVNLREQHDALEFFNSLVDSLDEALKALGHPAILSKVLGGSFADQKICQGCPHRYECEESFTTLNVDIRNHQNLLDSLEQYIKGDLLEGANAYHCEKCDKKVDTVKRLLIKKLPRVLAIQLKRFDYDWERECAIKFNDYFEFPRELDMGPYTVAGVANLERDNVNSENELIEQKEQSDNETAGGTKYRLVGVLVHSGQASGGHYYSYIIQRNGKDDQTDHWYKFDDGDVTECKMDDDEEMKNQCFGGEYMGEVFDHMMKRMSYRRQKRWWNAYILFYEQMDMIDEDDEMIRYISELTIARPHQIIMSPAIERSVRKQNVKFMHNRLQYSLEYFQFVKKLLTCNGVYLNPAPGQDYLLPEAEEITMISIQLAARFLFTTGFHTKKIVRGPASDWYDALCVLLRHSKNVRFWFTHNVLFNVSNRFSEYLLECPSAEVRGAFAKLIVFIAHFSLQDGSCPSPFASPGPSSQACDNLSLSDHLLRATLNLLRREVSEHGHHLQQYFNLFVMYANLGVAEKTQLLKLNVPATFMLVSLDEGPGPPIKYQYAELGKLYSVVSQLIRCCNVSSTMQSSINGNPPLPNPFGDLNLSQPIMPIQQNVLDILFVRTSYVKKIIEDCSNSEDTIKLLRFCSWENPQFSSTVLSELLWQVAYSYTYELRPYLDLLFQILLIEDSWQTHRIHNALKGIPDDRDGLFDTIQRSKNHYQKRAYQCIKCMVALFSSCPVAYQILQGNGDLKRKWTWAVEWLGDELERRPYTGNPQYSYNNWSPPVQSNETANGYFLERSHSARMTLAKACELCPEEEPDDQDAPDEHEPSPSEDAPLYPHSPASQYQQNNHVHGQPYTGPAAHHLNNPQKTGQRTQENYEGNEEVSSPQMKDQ

Cc1ccc2nnc(CNC(=O)CCl)n2c1
inactive: [1] 0.0675 | [2] -0.0931 | [3] 0.487 | [4] -0.0917 | [5] -0.119 | [6] -0.36 | [7] -0.342 | [8] 0.244 | [9] 0.241
